Drawing on ChEMBL document CHEMBL4513216, “Probing the Open Global Health Chemical Diversity Library for Multistage-Active Starting Points for Next-Generation Antimalarials” (ACS Infect Dis, 2020), this text covers INHIBITION for 69 compounds.

Screen size: about 69,000 compounds; about 8,600 (12%) showed an effect of 50% or more. This excerpt belongs to a sample that is enriched for strong results.

This assay relates to Plasmodium berghei. Nature of the assay: Screen against P. berghei liver stage (PbLuc), transformed with Luciferase, at 10uM. Type of assay: functional, HepG2. The note with it: tested at 10 uM.
Regarding `O=C(NCC1(N2CCOCC2)CCSC1)Nc1ccncc1` (centres undefined), the INHIBITION came to 18.6%.

With `Cc1occc1C(=O)N1C[C@H](Oc2ccccn2)[C@H]2OCCC[C@H]21`, the INHIBITION is reported as 34.9%.

With `CC(C)c1nnc(CN2CCN(CC(O)c3ccccc3)CC2)o1` (centres undefined), the INHIBITION is listed as 36.1%.

Consider `Cc1csc(C(C)(C)NCCOc2ccc(CC#N)cc2)n1`, for which the INHIBITION stood at 58.1%.

As for `Fc1cccc(CN2CCC(c3n[nH]c4ncccc34)CC2)c1F`, the INHIBITION is given as 42.6%.

Take `O=C(NCCNc1cnccn1)N1CCCC1`: the INHIBITION was 19.4%.

Turning to `N#CCCN(CC1CCCO1)C(=O)c1ccc2nonc2c1` (centres undefined), the INHIBITION is 2.59%.

As to `Cc1nn(C)c(N(C)C)c1CNCc1ccccc1Cn1cccn1`, the INHIBITION was 33.8%.

In the case of `O=C1NCc2ccccc2CC12CCN(Cc1c(F)cccc1Cl)C2` (centres undefined), the INHIBITION was -9.73%.

Turning to `Cc1ncsc1C(=O)NCc1ccc(-c2n[nH]cc2C(=O)N(C)C)cc1`, the INHIBITION is -3.05%.

`CC1(c2ccc(Br)cc2)CC(=O)N(CCC#N)C1=O` (centres undefined): the INHIBITION turned out to be -12.2%.

In the case of `c1ccc(CN2CCCC3(CCN(CC4CCCO4)CC3)C2)nc1` (centres undefined), the INHIBITION stood at 62%.

With `CCn1cc(Br)c(C(=O)NCc2ccc(F)cc2)n1`, the INHIBITION is given as -34%.

On to `COc1ccc(F)cc1-c1ccccc1CC1(C(=O)O)CCOCC1`, for which the INHIBITION is reported as 26.7%.

Consider `COCCN1CCC(NCc2ccc(F)cc2F)C1` (centres undefined), for which the INHIBITION is recorded as 25.4%.

In the case of `CCCn1nccc1NC(=O)CN1CCOC(Cn2cc(C)cn2)C1` (centres undefined), the INHIBITION stood at 21.9%.

In the case of `O=c1[nH][nH]cc1-c1ccnc(NCCCN2CCOCC2)n1`, the INHIBITION was 39.7%.

Turning to `CN(CC(=O)N1CCc2[nH]c3ccccc3c2C1)CC1OCCO1`, the INHIBITION is listed as 22.9%.

For the compound `O=C(NS(=O)(=O)c1cnn(-c2ccccc2F)c1)c1ccoc1`, the INHIBITION was -17.4%.

As to `COCCNC(=O)C1CN(Cc2ccncc2)Cc2ccnn2C1` (centres undefined), the INHIBITION was 89.3%.

Turning to `CCn1cc(NC(=O)NCC(C)N2CCCC2)cn1` (centres undefined), the INHIBITION is reported as 31.8%.

Turning to `COCCn1ccc2ccc(C(=O)N3CCN(C(C)=O)CC3)cc21`, the INHIBITION is given as 10.5%.

`COCc1cc(N(C)CCC(O)c2ccccc2)n2nccc2n1` (centres undefined): the INHIBITION came to -27.3%.

Take `c1ccc(CCc2noc(CN3CCC(N4CCSCC4)CC3)n2)cc1`: the INHIBITION was 7.97%.

Take `COc1ccc(C2CCCN2S(=O)(=O)c2cc(F)ccc2F)cc1` (centres undefined): the INHIBITION is 62.6%.

In the case of `Cc1nc(CN(C)C2CCN(CCC(=O)N3CCOCC3)C2)no1` (centres undefined), the INHIBITION stood at 51.1%.

In the case of `Cc1nsc(N2CCN(CC(=O)NCc3cccnc3)CC2)n1`, the INHIBITION is reported as -101%.

As for `c1cc(CO[C@@H]2CN(Cc3ccoc3)[C@@H]3CCCO[C@@H]32)ccn1`, the INHIBITION came out at 47.5%.

Turning to `Cn1nc(C(=O)NCc2ccc(Cl)cc2)c2c1CCS(=O)(=O)C2`, the INHIBITION was found to be 53.2%.

For `O=C1COc2ccc(Br)cc2CN1CC1CC1`, the INHIBITION is reported as 0.0996%.

Take `CC(C)S(=O)(=O)N1CCC(c2cc3n(n2)[C@@H](C(F)(F)F)C[C@@H](C)N3)C1` (some centres undefined): the INHIBITION is listed as 27.3%.

`CN(c1ccncn1)C1CC2(CCN(C(=O)c3cncs3)C2)C1` (centres undefined): the INHIBITION stood at 32.3%.

For `CC(O)CN1CCC(CNCc2cccc(OC(F)(F)F)c2)CC1` (centres undefined), the INHIBITION is given as 35.4%.

As to `Cn1ncc2c1CCCC2NCc1cc(Br)cs1` (centres undefined), the INHIBITION turned out to be 31.1%.

Consider `COCCn1cnnc1CN(C)c1nc(N)ncc1C`, for which the INHIBITION is 0.897%.

On to `Cc1cc(C(=O)NCc2ccccn2)no1`, for which the INHIBITION came to -1.88%.

As for `Cc1noc(C(C)C)c1C(=O)NCCN1CCCCCC1=O`, the INHIBITION worked out at 11.6%.

In the case of `CCc1cc(N(C)CCCO)n2nccc2n1`, the INHIBITION turned out to be 19.4%.

On to `Cc1cnc(C(=O)NC(COCC(C)C)c2ccco2)cn1` (centres undefined), for which the INHIBITION is listed as 36.1%.

For the compound `CC(=O)N1CCCC2(CN(Cc3ccc(C)s3)CCO2)C1` (centres undefined), the INHIBITION came out at -46.8%.

As for `Cc1cc(C(=O)N2CCCC2)ccc1NCC(=O)N1CCOCC1`, the INHIBITION is given as 7.67%.

For `Cc1nc2c(c(N3CCN(c4ncccc4C(N)=O)CC3)n1)CCNC2`, the INHIBITION was determined as 32.5%.

Take `Cn1ccnc1CN1CCC2(CC1)CCN(c1cncnc1)C2=O`: the INHIBITION was 8.93%.

With `Cc1[nH]/c(=N\C(=O)c2csc(NC3CC3)n2)sc1C`, the INHIBITION is on record as 77.9%.

In the case of `Cc1ncsc1C(=O)OCCN1CCCCCC1=O`, the INHIBITION is on record as -60.9%.

In the case of `N#CC1(NC(=O)COC(=O)Cc2cc(Cl)c3c(c2)OCCO3)CCCC1`, the INHIBITION is 38.9%.

`CN1CCC(C)(CN(C)Cc2ccc(CCC(C)(C)O)cc2)C1` (centres undefined): the INHIBITION stood at 32.4%.

Take `Cc1noc(C)c1CN1C[C@H](OCC2CCN(C)CC2)[C@H]2COC[C@H]21`: the INHIBITION turned out to be -12.2%.

For `CN(Cc1cc(Br)cn1C)C(=O)Cc1cccc(O)c1`, the INHIBITION was 50.8%.

For `CCc1nc(C2CCCN(c3ncccn3)C2)no1` (centres undefined), the INHIBITION worked out at -113%.

Turning to `Cc1cc2n(n1)CCN(c1nc(N(C)C)nc3c1CCNC3)C2`, the INHIBITION amounted to 57.6%.

With `Cc1cc(N2CCN(C(=O)c3cnn(C(C)C)c3)CC2)cc(C)n1`, the INHIBITION amounted to 3%.

`CC(C)[C@H]1CN(c2ccncc2)C[C@@H]1NC(=O)C1(C#N)CCOCC1`: the INHIBITION stood at 10.9%.

Regarding `Cc1noc(C)c1CC(=O)Nc1ccn(CC(N)=O)n1`, the INHIBITION is listed as 37.6%.

Regarding `COC(=O)CNC(=O)c1cn(Cc2ccccc2F)nn1`, the INHIBITION was determined as 82.9%.

For `CNc1ncc(CN(C)CCN2CCCCC2)cn1`, the INHIBITION worked out at -61.5%.

Consider `COc1cc(CNCC(O)c2ccccc2)cc2c1OCO2` (centres undefined), for which the INHIBITION is given as -54.6%.

As for `O=C(Nc1ccccn1)c1cncc(C2CCNCC2)n1`, the INHIBITION was determined as -35.5%.

As for `Cc1cccc(C(Nc2nccc(-c3ccc(C)nc3C)n2)C2CC2)n1` (centres undefined), the INHIBITION came out at -11.2%.

For the compound `Cc1nc(C2CCCN2C(=O)c2ccc(F)cc2)ncc1C(N)=O` (centres undefined), the INHIBITION worked out at 55.6%.

`Cc1cc(-c2cnc(N3CCN(C)CC3)nc2-c2ccc(C)s2)on1`: the INHIBITION amounted to 69.4%.

For `COC(=O)CCC(=O)N1CCCC2(CCCN2Cc2cccc(F)c2)C1` (centres undefined), the INHIBITION is given as 37.6%.

As to `Cc1c(CN2CCCC(C(=O)Nc3ccccc3)C2)cc(C#N)n1C` (centres undefined), the INHIBITION worked out at 74%.

`NS(=O)(=O)CCN(CCc1cccc(F)c1)C1CCCC1`: the INHIBITION came to 36.3%.

Consider `COc1c(C2CCCN2Cc2cc(C)no2)c(C)nn1C` (centres undefined), for which the INHIBITION was 0.938%.

Consider `Cn1cc(CN2CCc3nc4ccccc4c(=O)n3CC2)cn1`, for which the INHIBITION was determined as -10.2%.

Take `COCCN1C[C@@H]2CN(Cc3ccoc3)CCC[C@]2(C(=O)O)C1`: the INHIBITION is -9.02%.

For `Cc1ccc(CN2CCC3(CC2)CC3CN(C)Cc2cccnc2)o1` (centres undefined), the INHIBITION is given as -24.9%.

For the compound `Cc1nn(C)c(C)c1-c1ccnc(N(C)Cc2noc(C(C)C)n2)n1`, the INHIBITION was found to be 4.35%.
